Screening data deposited in PubChem BioAssay by Zoeller Lab, School of Medicine, Boston University.
PL biosyn Enam – animal cell phospholipid biosynthesis inhibition, Enamine screen; ZR-82 CHO cells, pyrene fatty acid UV survival, CellTiter Blue; peroxisome-deficient CHO-K1 mutant line; plus DGAT-1, DGAT-2 and ACAT inhibitors; calls only at 10 µM; 20,000 compounds, 0.4% hits; AID 1347385;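 active = cell survival signal 2 SD away from solvent-only control wells, confirmed on one or two retests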;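 also: 3 h compound exposure then viability read about one day after UV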
* hit, by the source's call; i = inactive; + = active, no number. The entries come from a sample that favours hits as a whole.

SMILES | PL biosyn Enam
NC(=S)N=Nc1c2[nH]c3ccccc3nc-2c2ccccc12 | i
Brc1cc(Br)c2cccnc2c1OCc1nc2ccccc2s1 | i
O=S(=O)(c1cccc(Br)c1)N1CCNCC1 | i
Brc1ccc(-c2nnc(-c3ccccc3)c(-c3ccccc3)n2)cc1 | i
S=c1[nH]nc(-c2ccccn2)n1/N=C/c1c(-c2ccccc2)[nH]c2ccccc12 | i
CC(C)(C)OC(=O)NNC(=O)/C=C/c1ccco1 | i
CCC(CC)c1nnc(N)s1 | i
O=C1CC2(CCCC2)C(=O)N1CN1CCN(S(=O)(=O)c2ccc(F)c(F)c2)CC1 | i
C=CCNS(=O)(=O)c1ccccc1 | i
O=C(CSc1nnc(C2CC2)n1C1CC1)N1CCN(C(=O)c2ccco2)CC1 | i
CC(C)NC(=S)N/N=C/C1=CCC2CC1C2(C)C (centres undefined) | +
O=[N+]([O-])c1cc(C(F)(F)F)cc([N+](=O)[O-])c1N/N=C1/CCCc2ccccc21 | i
CC(C)n1c2ccc(Br)cc2c2nc3ccccc3nc21 | i
O=C(c1ccccc1)C(Sc1nnc(-c2ccc3c(c2)OCO3)o1)c1ccccc1 (centres undefined) | +
CN1CCC(=N)NC1=O | i
O=S(=O)(c1cc(Br)ccc1Br)N1CCCCCCC1 | i
CCN(CC)P(/C=C1/N(C)c2ccccc2C1(C)C)(=Nc1ccc(C)cc1C)c1ccccc1 (centres undefined) | +
Cc1ccc(-c2nnc(N/N=C/c3c(-c4ccccc4)nc4ccccn34)c3ccccc23)cc1C | +
Cn1cccc1C=C(c1nc2ccccc2s1)c1nc2ccccc2s1 | +
Cc1ccc(-n2nc(C)c(N=Nc3ccccc3C)c2N)cc1 | i
Brc1ccccc1C=C(c1nc2ccccc2s1)c1nc2ccccc2s1 | i
c1cc2c(cc1-c1csc(N3CCOCC3)n1)OCCO2 | i
Cc1nc2ccccn2c1P(c1ccccc1)c1ccccc1 | i
CN=c1scc(-c2ccc(Br)cc2)n1/N=C/c1ccc(Cl)cc1 | i
CN(C)P(=Nc1ccc([N+](=O)[O-])cc1Br)(N(C)C)C(C)(C)C | i
SMILES | PL biosyn Enam
O=[N+]([O-])c1ccc2c(c1)S(=O)(=O)N=C1CCCCCN12 | i
Cc1nc(N)sc1N=Nc1c(Cl)cc(Cl)cc1Cl | i
C=C1Sc2ccccc2N1C | i
S=C(N/N=C1\CC2CC=CC12)NC1CCCCC1 (centres undefined) | i
COc1ccc(-c2c[n+]3c(n2-c2ccc(Br)cc2)CCc2ccccc2-3)cc1 | i
COCCNC(=S)N/N=C/c1cccs1 | i
CC(NC(=O)NC(=O)N(C1CCCCC1)S(C)(=O)=O)C1CC2CCC1C2 (centres undefined) | i
O=C(Nc1nc2ccc(Cl)cc2s1)c1ccc(Br)s1 | i
Cc1[nH]c2ccccc2c1C(c1c(C)[nH]c2ccccc12)C(C)C | i
CN(C)S(=O)(=O)N1CCN(c2ccc([N+](=O)[O-])c(NC3CC3)c2)CC1 | i
CC1(C)C2CC=C(/C=N/NC(N)=S)C1C2 (centres undefined) | i
FC(F)n1c(-c2ccccc2)c(-c2ccccc2)n(C(F)F)c1=S | +
C=CCN=c1scc(-c2cc3ccccc3o2)n1/N=C/c1ccccc1Br | i
C=CCn1sc(N)c(C(=O)OCC)c1=S | +
O=C1CCCN1C(=O)CSc1nnc(-c2ccco2)o1 | i
S=C(NNc1ccnc2cc(Cl)ccc12)Nc1ccccc1Cl | +
Oc1c(N=Nc2ccc3c(c2)OCO3)sc2ccccc12 | i
C=CCN=c1scc(-c2ccc(OC(F)F)cc2)n1/N=C(\C)c1ccc2c(c1)OCCO2 | i
CCNC(=S)N/N=C/C1=CCC2CC1C2(C)C (centres undefined) | i
COc1ccc(-c2noc(COc3ccc(C(F)(F)F)cc3)n2)c(OC)c1 | i
CN(C)c1ccc(/C=C/c2ccc3ccccc3[n+]2C)cc1 | i
